Results reported in the supplement of paper PMC8728848.
This excerpt belongs to a sample that is enriched for the strongest signals.

Tests used:
Assay in all cases: glycan array binding signal (z-score within array); higher = stronger binding
Details in all cases: glycan notation: IUPAC condensed, linker removed
Fuc(a1-2)Gal = biological target: Fuc(a1-2)Gal
Method in brief: (§1)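 The binding signal is a Z-score computed within each array. Data were drawn from 3228 arrays in the Consortium for Functional Glycomics database, restricted to those with a known protein sequence. Scores were averaged over arrays of the same protein sequence at different concentrations or buffers, and over linkers, and negative values can be taken as non-binding.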

[1] = biological target: Fuc(a1-2)Gal(b1-4)Fuc(a1-3)]GlcNAc(b1-2)Man(a1-3)[Fuc(a1-2)Gal(b1-4)[Fuc(a1-3)]GlcNAc(b1-2)Man(a1-6)]Man(b1-4)GlcNAc(b1-4)GlcNAc
Method in brief: as §1

[2] = biological target: Fuc(a1-2)Gal(b1-4)[Fuc(a1-3)]GlcNAc
Method in brief: as §1

[3] = biological target: Fuc(a1-2)[Gal(a1-3)]Gal(b1-3)GalNAc
Method in brief: as §1

[4] = biological target: Fuc(a1-2)[Gal(a1-3)]Gal(b1-3)GlcNAc(b1-2)Man(a1-3)[Fuc(a1-2)[Gal(a1-3)]Gal(b1-3)GlcNAc(b1-2)Man(a1-6)]Man(b1-4)GlcNAc(b1-4)GlcNAc
Method in brief: as §1

[5] = biological target: Fuc(a1-2)[Gal(a1-3)]Gal(b1-4)[Fuc(a1-3)]Glc
Method in brief: as §1

[6] = biological target: Fuc(a1-2)[GalNAc(a1-3)]Gal(b1-3)GalNAc(b1-3)Gal(a1-4)Gal(b1-4)Glc
Method in brief: as §1

[7] = biological target: Fuc(a1-2)[GalNAc(a1-3)]Gal(b1-4)Glc
Method in brief: as §1

[8] = biological target: Fuc(a1-2)[GalNAc(b1-3)]Gal
Method in brief: as §1

[9] = biological target: Fuc(a1-3)[Gal(b1-4)]GlcNAc(b1-2)Man(a1-3)[Fuc(a1-3)[Gal(b1-4)]GlcNAc(b1-2)Man(a1-6)]Man(b1-4)GlcNAc(b1-4)[Fuc(a1-6)]GlcNAc
Method in brief: as §1

[10] = biological target: Fuc(a1-3)[GalNAc(b1-4)]GlcNAc
Method in brief: as §1

[11] = biological target: Gal(a1-3)Gal(b1-3)GlcNAc(b1-6)GalNAc
Method in brief: as §1

[12] = biological target: Gal(a1-3)Gal(b1-4)GlcNAc(b1-2)Man(a1-3)[Gal(a1-3)Gal(b1-4)GlcNAc(b1-2)Man(a1-6)]Man(b1-4)GlcNAc(b1-4)GlcNAc
Method in brief: as §1

[13] = biological target: Gal(b1-4)GlcNAc(a1-6)Gal(b1-4)GlcNAc
Method in brief: as §1

[14] = biological target: Gal(b1-4)GlcNAc(b1-2)Man(a1-3)[Gal(b1-4)GlcNAc(b1-2)Man(a1-6)]Man(b1-4)GlcNAc(b1-4)GlcNAc
Method in brief: as §1

[15] = biological target: Gal(b1-4)GlcNAc(b1-2)[Gal(b1-4)GlcNAc(b1-4)]Man(a1-3)[GlcNAc(b1-4)][Gal(b1-4)GlcNAc(b1-2)[Gal(b1-4)GlcNAc(b1-6)]Man(a1-6)]Man(b1-4)GlcNAc(b1-4)GlcNAc
Method in brief: as §1

[16] = biological target: Gal(b1-4)GlcNAc(b1-2)[Gal(b1-4)GlcNAc(b1-6)]Man(a1-6)[Gal(b1-4)GlcNAc(b1-2)Man(a1-3)]Man(b1-4)GlcNAc(b1-4)GlcNAc
Method in brief: as §1

[17] = biological target: Gal(b1-4)GlcNAc(b1-3)Gal(b1-4)GlcNAc(b1-2)Man(a1-3)[Gal(b1-4)GlcNAc(b1-3)Gal(b1-4)GlcNAc(b1-2)Man(a1-6)]Man(b1-4)GlcNAc(b1-4)[Fuc(a1-6)]GlcNAc
Method in brief: as §1

[18] = biological target: Gal(b1-4)GlcNAc(b1-3)Gal(b1-4)GlcNAc(b1-2)[Gal(b1-4)GlcNAc(b1-3)Gal(b1-4)GlcNAc(b1-6)]Man(a1-6)[Gal(b1-4)GlcNAc(b1-3)Gal(b1-4)GlcNAc(b1-2)Man(a1-3)]Man(b1-4)GlcNAc(b1-4)GlcNAc
Method in brief: as §1

[19] = biological target: Gal(b1-4)GlcNAc(b1-3)Gal(b1-4)GlcNAc(b1-3)Gal(b1-4)GlcNAc(b1-3)Gal(b1-4)GlcNAc(b1-2)Man(a1-3)[Gal(b1-4)GlcNAc(b1-3)Gal(b1-4)GlcNAc(b1-3)Gal(b1-4)GlcNAc(b1-3)Gal(b1-4)GlcNAc(b1-2)Man(a1-6)]Man(b1-4)GlcNAc(b1-4)[Fuc(a1-6)]GlcNAc
Method in brief: as §1

[20] = biological target: Gal(b1-4)GlcNAc(b1-3)Gal(b1-4)GlcNAc(b1-3)Gal(b1-4)GlcNAc(b1-3)Gal(b1-4)GlcNAc(b1-2)[Gal(b1-4)GlcNAc(b1-3)Gal(b1-4)GlcNAc(b1-3)Gal(b1-4)GlcNAc(b1-3)Gal(b1-4)GlcNAc(b1-6)]Man(a1-6)[Gal(b1-4)GlcNAc(b1-3)Gal(b1-4)GlcNAc(b1-3)Gal(b1-4)GlcNAc(b1-3)Gal(b1-4)GlcNAc(b1-2)Man(a1-3)]Man(b1-4)GlcNAc(b1-4)[Fuc(a1-6)]GlcNAc
Method in brief: as §1

[21] = biological target: Gal(b1-4)GlcNAc(b1-3)Gal(b1-4)GlcNAc(b1-3)Gal(b1-4)GlcNAc(b1-3)Gal(b1-4)GlcNAc(b1-3)Gal(b1-4)GlcNAc(b1-3)Gal(b1-4)GlcNAc(b1-2)Man(a1-3)[Gal(b1-4)GlcNAc(b1-3)Gal(b1-4)GlcNAc(b1-3)Gal(b1-4)GlcNAc(b1-3)Gal(b1-4)GlcNAc(b1-3)Gal(b1-4)GlcNAc(b1-3)Gal(b1-4)GlcNAc(b1-2)Man(a1-6)]Man(b1-4)GlcNAc(b1-4)GlcNAc
Method in brief: as §1

[22] = biological target: Gal3S(b1-4)[Fuc(a1-3)]GlcNAc6S
Method in brief: as §1

[23] = biological target: GalNAc(b1-4)GlcNAc(b1-3)GalNAc(b1-4)GlcNAc
Method in brief: as §1

GalNAc4S6S(b1-4)GlcNAc = biological target: GalNAc4S6S(b1-4)GlcNAc
Method in brief: as §1

GlcA(b1-3)Gal = biological target: GlcA(b1-3)Gal
Method in brief: as §1

[24] = biological target: GlcNAc(b1-2)[GlcNAc(b1-4)]Man(a1-3)[GlcNAc(b1-2)Man(a1-6)]Man(b1-4)GlcNAc(b1-4)GlcNAc
Method in brief: as §1

GlcNAc(b1-3)Gal(b1-4)Glc = biological target: GlcNAc(b1-3)Gal(b1-4)Glc
Method in brief: as §1

[25] = biological target: GlcNAc(b1-3)Gal(b1-4)GlcNAc(b1-3)Gal(b1-4)GlcNAc(b1-2)Man(a1-3)[GlcNAc(b1-3)Gal(b1-4)GlcNAc(b1-3)Gal(b1-4)GlcNAc(b1-2)Man(a1-6)]Man(b1-4)GlcNAc(b1-4)GlcNAc
Method in brief: as §1

MurNAc(b1-4)GlcNAc = biological target: MurNAc(b1-4)GlcNAc
Method in brief: as §1

Neu5Ac(a2-3)Gal = biological target: Neu5Ac(a2-3)Gal
Method in brief: as §1

[26] = biological target: Neu5Ac(a2-3)Gal(b1-3)GalNAc(b1-4)[Neu5Ac(a2-8)Neu5Ac(a2-3)]Gal(b1-4)Glc
Method in brief: as §1

[27] = biological target: Neu5Ac(a2-3)Gal(b1-3)GlcNAc(b1-2)Man
Method in brief: as §1

[28] = biological target: Neu5Ac(a2-3)Gal(b1-4)GlcNAc(b1-2)Man(a1-3)[GlcNAc(b1-4)][Neu5Ac(a2-3)Gal(b1-4)GlcNAc(b1-2)Man(a1-6)]Man(b1-4)GlcNAc(b1-4)GlcNAc
Method in brief: as §1

[29] = biological target: Neu5Ac(a2-3)Gal(b1-4)GlcNAc(b1-3)Gal(b1-4)GlcNAc
Method in brief: as §1

[30] = biological target: Neu5Ac(a2-3)Gal(b1-4)GlcNAc(b1-3)Gal(b1-4)[Fuc(a1-3)]GlcNAc
Method in brief: as §1

[31] = biological target: Neu5Ac(a2-3)Gal(b1-4)GlcNAc(b1-6)[Neu5Ac(a2-3)Gal(b1-3)]GalNAc
Method in brief: as §1

[32] = biological target: Neu5Ac(a2-3)Gal(b1-4)GlcNAc6S
Method in brief: as §1

[33] = biological target: Neu5Ac(a2-3)Gal(b1-4)[Fuc(a1-3)]GlcNAc(b1-6)[Gal(b1-3)]GalNAc
Method in brief: as §1

[34] = biological target: Neu5Ac(a2-6)GalNAc(b1-4)GlcNAc
Method in brief: as §1

[35] = biological target: Neu5Ac(a2-6)GlcNAc(b1-4)GlcNAc
Method in brief: as §1

[36] = biological target: Neu5Ac(a2-8)Neu5Ac(a2-8)Neu5Ac
Method in brief: as §1

[37] = biological target: Neu5Gc(a2-3)Gal(b1-4)[Fuc(a1-3)]GlcNAc
Method in brief: as §1

B1: HA-11100 (Pseudomonas aeruginosa), Q02G51_PSEAB (protein)
chain: QFNPNEIKISQQGKTTLIDQSTQRAIINWKGFDVSADEAVRFNQPGVTSSTLNRVTAGQESVIAGRISAPGQVIIYNSNGVVFSGSAKVDVGSLITTTANISDEHFRQGKLIFDQPGNPDARIVNDGSISVAEKGLAAFVAPSVANNGVINARLGTVAMAAGNAATIDLYG
glycan array binding signal (z-score) (Fuc(a1-2)Gal): -0.09
glycan array binding signal (z-score) [1]: 3.58
glycan array binding signal (z-score) [2]: -0.134
glycan array binding signal (z-score) [3]: -0.312
glycan array binding signal (z-score) [4]: 7.81
glycan array binding signal (z-score) [5]: 0.052
glycan array binding signal (z-score) [6]: 0.044
glycan array binding signal (z-score) [7]: -0.174
glycan array binding signal (z-score) [8]: -0.384
glycan array binding signal (z-score) [9]: 3.33
glycan array binding signal (z-score) [10]: -0.403
glycan array binding signal (z-score) [11]: -0.463
glycan array binding signal (z-score) [12]: 3.53
glycan array binding signal (z-score) [13]: -0.29
glycan array binding signal (z-score) [14]: -0.512
glycan array binding signal (z-score) [15]: 3.28
glycan array binding signal (z-score) [16]: 7.59
glycan array binding signal (z-score) [17]: 10.5
glycan array binding signal (z-score) [18]: 5.77
glycan array binding signal (z-score) [19]: 2.99
glycan array binding signal (z-score) [20]: 3.24
glycan array binding signal (z-score) [21]: 1.87
glycan array binding signal (z-score) [22]: -0.451
glycan array binding signal (z-score) [23]: 0.008
glycan array binding signal (z-score) (GalNAc4S6S(b1-4)GlcNAc): -0.38
glycan array binding signal (z-score) (GlcA(b1-3)Gal): -0.243
glycan array binding signal (z-score) [24]: -0.37
glycan array binding signal (z-score) (GlcNAc(b1-3)Gal(b1-4)Glc): -0.359
glycan array binding signal (z-score) [25]: 3.34
glycan array binding signal (z-score) (MurNAc(b1-4)GlcNAc): 0.053
glycan array binding signal (z-score) (Neu5Ac(a2-3)Gal): -0.148
glycan array binding signal (z-score) [26]: -0.214
glycan array binding signal (z-score) [27]: -0.402
glycan array binding signal (z-score) [28]: -0.268
glycan array binding signal (z-score) [29]: -0.347
glycan array binding signal (z-score) [30]: -0.737
glycan array binding signal (z-score) [31]: -0.222
glycan array binding signal (z-score) [32]: -0.016
glycan array binding signal (z-score) [33]: 4.78
glycan array binding signal (z-score) [34]: -0.851
glycan array binding signal (z-score) [35]: -0.421
glycan array binding signal (z-score) [36]: -0.333
glycan array binding signal (z-score) [37]: -0.065
